Screening results from PubChem.
Most compounds without a hit are left out; they make up all but 8% or so of the library.
MARV entry inh = qHTS for Inhibitors of binding or entry into cells for Marburg Virus. Marburg virus pseudotype entry/binding inhibition, cell-based. 6.5% of 18,000 active. Potency, µM (series often up to 49.2 µM), for the others: top-dose activity change, negative = inhibition, hits mostly inhibitors
LASV entry inh = qHTS for Inhibitors of binding or entry into cells for Lassa Virus. Potency, µM (top dose mostly 49.2 µM), without a hit: at the highest dose activity change, negative = inhibition, most hits filed as inhibitors. 4.1% of 18,000 active. Lassa virus pseudotyped entry inhibition, cell-based qHTS. AID 720533, 2013
An asterisk follows results filed as active; u = inconclusive; x = not tested or not shown; ! = not confirmed by another sample; [ ] = another dose, or the depositor's remark. Calls follow the shape of the full dose curve; tested in HEK293 cells. % is scaled to controls: 0 for no effect and ±100 for the full control effect; potency is read from the fitted curve at half-maximal effect.

SMILES	MARV entry inh	LASV entry inh
O=C(O)CN(CCOCCOCCN(CC(=O)O)CC(=O)O)CC(=O)O	24.2%	-3.1%
COC(=O)Nc1nc2ccc(S(=O)(=O)c3ccc(NC(=O)Nc4cc(C(F)(F)F)ccc4F)cc3)cc2[nH]1	-29.5%	-20.2%
ON=C1CCc2cc(-c3nc(C4CCNCC4)[nH]c3-c3ccncc3)ccc21	-3.2%	59.1%
COC(=O)CC=C[C@@H](C)[C@@H](C=NOCC[C@@H]1C=C[C@H](OC(C)=O)[C@@H](COC(C)=O)O1)NS(=O)(=O)c1ccc(C)cc1	52.7%[8.59 µM]	-18.9%[8.59 µM]
COc1ccc(-c2oc3ncnc(N)c3c2-c2ccc(NC(=O)Nc3cc(C(F)(F)F)ccc3F)cc2)cc1	12.5µM*	x
COc1ccc(CN2CCCC(c3nc(-c4ccncc4)ncc3-c3ccccc3)C2)c(OC)c1OC (stereo not given)	u	-15.1%
COc1ccc2c(c1)CCc1cnc(-n3ncc(C(=O)NCCCN4CCOCC4)c3C)nc1-2	u	-6.8%
CC(=O)OC[C@H]1O[C@H](CC=NOC[C@@H](O)[C@H]2O[C@@H]3OC(C)(C)O[C@H]3[C@@H]2O)C=C[C@H]1OC(C)=O	u	-4.6%[8.59 µM]
COC(=O)C1=C2CCO[C@@H]2[C@H]2[C@@H](C)[C@H](OC)c3ccccc3[C@H]12	0.4%[8.59 µM]	-23.7%[8.59 µM]
Oc1ccc(Cl)cc1Sc1cc(Cl)ccc1O	u	12.6µM*
C[C@]12CC[C@H](OS(=O)(=O)O)CC1=CC[C@@H]1[C@@H]2CC[C@]2(C)C(=O)CC[C@@H]12	-8.2%	-7.4%
c1ccc(C2(c3ccccc3)CC2C2=NCCN2)cc1 (stereo not given)	1.7%	1.6%
N#CC(C#N)=Cc1ccc([N+](=O)[O-])c(O)c1	15.8µM*!	u
CC1=C2[C@H](O)[C@H]([C@@H](C)C(=O)NCCC(C)C)CC[C@@]2(C)C=CC1=O	23.2%[8.59 µM]	6.0%[8.59 µM]
O=C(c1cccs1)N1C[C@H](O)[C@H](n2cc(C3CC3)nn2)C[C@@H]1c1ccc(Cl)cc1	21.5%	x
CCN1C(=NCc2ccc3c(c2)OCO3)N[C@@H](c2ccccc2)[C@H](C(=O)OC)[C@H]1C	u	-11.4%[8.59 µM]
CCC=C1C(=O)[C@]2(C(=O)c3ccccc3)C[C@H]3CCC(CCC)(C2=O)[C@@]13OC	u	-10.5%[8.59 µM]
COC(=O)CC=C[C@H](C)[C@@H](NC(=O)C(F)(F)F)c1ccccc1Br	-21.4%[8.59 µM]	-1.4%[8.59 µM]
CO[C@H]1C[C@H](O[C@H]2[C@H](C)O[C@@H](O[C@@H]3/C(C)=C/C[C@@H]4C[C@@H](C[C@]5(C=C[C@H](C)[C@@H](C6CCCCC6)O5)O4)OC(=O)[C@@H]4C=C(C)[C@@H](O)[C@H]5OC/C(=C\C=C\[C@@H]3C)[C@]54O)C[C@@H]2OC)O[C@@H](C)[C@@H]1O	8.91µM*	10µM*
NC[C@@H]1O[C@H](C23CC4CC(CC(C4)C2)C3)Cc2c1ccc(O)c2O	12.6µM*	u
CNC(=O)c1cccc(C#Cc2cncnc2Nc2ccc(OCc3cccc(F)c3)c(Cl)c2)c1	2.5µM*	x
C[C@H]1C=CCC(=O)N[C@@H](c2ccc3ccccc3c2)[C@@H](C)C=CCC(=O)N[C@@H]1c1ccc2ccccc2c1	20.2%[8.59 µM]	-1.0%[8.59 µM]
COC(=O)C1=C(C)N(Cc2ccccc2)C(=NCCc2ccccn2)NC1c1cccc(F)c1 (stereo not given)	-21.0%[8.59 µM]	-7.8%[8.59 µM]
CN1C2CCC1CC(OC(c1ccccc1)c1ccc(Cl)cc1)C2 (stereo not given)	3.98µM*	11.2µM*
CCCCCCN1C[C@@H](n2cc(COC(=O)c3ccccc3)nn2)[C@H](O)C[C@H]1c1ccc(Cl)cc1	u	-19.7%
SMILES	MARV entry inh	LASV entry inh
CC1=CC(=C(c2ccc(N)cc2)c2ccc(N)cc2)C=CC1=N	u	7.94µM*
CC(C)NC[C@H](O)COc1cccc2ccccc12	15.8µM*!	-7.5%
CCCCC(=O)O[C@@]1(C(=O)CO)C(C)CC2C3CCC4=CC(=O)C=C[C@@]4(C)[C@]3(F)C(O)C[C@]21C (stereo not given in full)	-12.5%	-2.0%
O=C(O)c1ccccc1Nc1ccc(CCc2ccc(Cl)c(Cl)c2)cc1	-27.5%	-23.1%
CC(=O)[C@H]1CC[C@H]2[C@@H]3CC[C@@H]4C[C@H](O)CC[C@]4(C)[C@H]3CC[C@]12C	0.0%	-3.1%
C=CCN1CC[C@]23c4c5ccc(O)c4OC2C(=O)CC[C@]3(O)C1C5 (stereo not given in full)	10.8%	6.4%
CSc1ccc2c(c1)N(CCC1CCCCN1C)c1ccccc1S2 (stereo not given)	7.94µM*	22.4µM*
COC(=O)C1=C(C)N(Cc2ccco2)C(=O)NC1c1ccco1 (stereo not given)	0.3%[8.59 µM]	-25.6%[8.59 µM]
O=c1cc(-c2ccccc2)oc2cc(O[C@@H]3O[C@H](CO)[C@@H](O)[C@H](O)[C@H]3O)c(O)c(O)c12	3.55µM*	-21.5%
CC(COc1ccccc1)N(CCCl)Cc1ccccc1 (stereo not given)	0.1%	28.2µM*!
COc1ccc(COC(=O)NN=C2C[C@@H](O)[C@@H](O)[C@@H]3[C@H]4C(=O)N(c5cccc(Oc6ccccc6)c5)C(=O)[C@@H]4CC[C@H]23)cc1	9.0%[8.59 µM]	x
Cc1ncc2c(c1CNC(=O)c1cncs1)CCN(C(=O)c1csc(-c3cccs3)n1)C2	35.5µM*	-21.0%
COc1cc(Br)c(C[N+]2(CCOCCC3CCC4CC3C4(C)C)CCOCC2)cc1OC (stereo not given)	u	4.47µM*
COC1C(O)C(C)O[C@H](OC2CC[C@@]3(C=O)C4CC[C@]5(C)C(C6=CC(=O)OC6)CC[C@@]5(O)C4CC[C@@H]3C2)C1O (stereo not given in full)	u	0.1µM*
CC[C@]1(O)CC(O[C@@H]2CC(N(C)C)C(O)C(C)O2)c2c(cc3c(c2O)C(=O)c2c(O)ccc(O)c2C3=O)C1C(=O)OC (stereo not given in full)	u	-2.7%
COCCNc1cc(-c2ccccc2CN(C)C)ncn1	-15.3%	-1.7%
CC12C=C(C=CC=Cc3ccco3)C(C)(C1)C(C=Cc1ccco1)CC2=O (stereo not given)	-19.0%[8.59 µM]	0.0%[8.59 µM]
C[C@H]1CC[C@H]2C(=O)O[C@H](CO)CN2[C@H]1c1ccc(Br)cc1	-20.5%[8.59 µM]	x
COC(=O)[C@@]1(C=C2c3ccc(F)cc3[C@@H](OC)[C@@H]2C)[C@@H]2Oc3ccccc3[C@@H]21	-16.8%[8.59 µM]	1.3%[8.59 µM]
CN1[C@@H](C[C@@H](O)c2ccccc2)CCC[C@@H]1C[C@H](O)c1ccccc1	u	8.5%[17.8 µM]
CCC(=O)O[C@H]1[C@@H](N2CCCCC2)C[C@H]2[C@@H]3CC[C@H]4C[C@H](OC(C)=O)[C@@H](N5CCCCC5)C[C@]4(C)[C@H]3CC[C@@]21C	3.55µM*	u
C=CCOC(=O)C(C(C)=O)[C@@H](NC(=O)OC)c1cccc(F)c1 (stereo not given in full)	12.5%[8.59 µM]	-5.3%[8.59 µM]
O=C(O)Cc1ccccc1Oc1ccc(Cl)cc1Cl	1.8%	-14.6%
C=CCN1C(=O)[C@]2(OCCC=C[C@H]2C)c2c(Br)cccc21	53.5%[8.59 µM]	-0.7%[8.59 µM]
Cc1cc(=O)c2c(O)c3c(O)cc(=O)c4c3c3c(cc(O)c1c23)C(C)(C)C=4O	6.31µM*	6.31µM*
SMILES	MARV entry inh	LASV entry inh
OCCOCCN1CCN([C@@H](c2ccccc2)c2ccc(Cl)cc2)CC1	u	-10.7%[17.8 µM]
CCCCCCCCCCCCCCCCOCCOCCOCCOCCOCCOCCOCCOCCOCCOCCOCCOCCOCCOCCOCCOCCOCCOCCOCCOCCO	u	15.8µM*
O=c1oc2ccccc2c2c1[C@H]1O[C@](c3ccsc3)(Cc3c1ccc1ccccc31)O2	5.2%[8.59 µM]	9.6%[8.59 µM]
COCCOC(=O)C1=C(C)NC(C)=C(C(=O)OC(C)C)[C@H]1c1cccc([N+](=O)[O-])c1	-2.3%[17.8 µM]	-6.3%[17.8 µM]
Nc1ncc(-c2cccc(S(N)(=O)=O)c2)c2scc(-c3ccc(F)c(Cl)c3)c12	3.15µM*	u
Cc1cccc2c(N3CCCC3)nc(CNS(=O)(=O)c3ccccc3F)nc12	u	4.6%
CCC(O)c1ccccc1 (stereo not given)	8.4%	-7.8%
